The list is not random: actives were taken first. Their share in the collection is about 6.2%.
ATXN2 expr inh: reduces ATXN2 reporter expression in HEK-293 cells; AID 1745845; HEK-293 ATXN2-luciferase reporter, luminescence, 24 h; 360,000 tested, 0.72% active; Potency, µM (series often up to 57 µM), for inactives: top-dose activity change, negative = inhibition, hits mostly inhibitors; also: % is scaled to controls: 0 for no effect and ±100 for the full control effect; nearly all actives have a fitted effect of over 55% in size
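ATXN2-luciferase reporter cells (luciferase flanked by upstream and downstream ATXN2 gene portions) were treated 24 h at 37 °C with compounds at up to 57 uM. SteadyGlo luminescence gave expression; GF-AFC fluorescence gave viability.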
ATXN viability: reduces viability in counter-screen for ATXN expression inhibitors; Potency, µM (doses to about 56.7 µM), usual class: cytotoxic; AID 651635; S2 cells (HEK-293 line with an ATXN2-luciferase reporter) viability, CellTiter-Fluor protease fluorescence, 24 h; 400,000 tested, 0.49% active; also: nearly all actives have a fitted effect of over 40% in size
HT1080NT lethal: kills 2HG-producing HT-1080-NT fibrosarcoma cells; 360,000 tested, 1.6% active; Potency, µM (doses to about 46.1 µM), without a hit: at the top dose activity, negative = less viability, actives largely listed as cytotoxic; HT-1080-NT fibrosarcoma viability, CellTiter-Glo ATP luminescence, 48 h; AID 686970;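 also: NT is the 2HG producing partner of a matched IDH1 knockdown line; 0% = DMSO-treated cells and -100% = media-only wells without cells; nearly all actives have a fitted effect of over 55% in size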
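HT-1080-NT fibrosarcoma cells (2HG-overproducing), 750 cells/well in RPMI with 5% FBS, dosed after 2 h and incubated 48 h at 37C. CellTiter-Glo luminescence normalized to DMSO and no-cell wells; concentration-response curves fitted and classed.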
HT1080 IDH1KD tx: toxicity to HT-1080 IDH1 knockdown cells (counter line). HT-1080 IDH1 knockdown viability, ATP luminescence, 48 h. Potency, µM (titrated, usually from 46.1 µM), inactives show top-dose activity, negative = toxicity, most hits filed as cytotoxic. 360,000 tested, 2% active. AID 686971;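 also: 0% = DMSO wells and -100% = cell-free medium wells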
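% activity derives from luminescence (CellTiter-Glo), normalised to DMSO and no-cell wells. HT-1080-IDH1KD cells, 750/well, had 48 h compound exposure at 37 °C.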
KB-3-1 tox: kills parental KB-3-1 adenocarcinoma cells; KB-3-1 viability, CellTiter-Glo ATP luminescence, 72 h; Potency, µM (series often up to 46.1 µM), actives largely listed as cytotoxic; 400,000 tested, 1.4% active; also: % is scaled to controls: 0 for no effect and ±100 for the full control effect; nearly all actives have a fitted effect of over 60% in size
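Viability of parental KB-3-1 cells, measured by CellTiter-Glo luminescence, followed a 72 h incubation at 37 °C with pinned compounds in phenol-red-free DMEM containing 10% FBS.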
KB-V1 cytotox: KB-V1 MDR subline cytotoxicity | KB-V1 MDR cells viability, CellTiter-Glo, 72 h | Potency, µM (highest dose often 46.1 µM), hits mostly cytotoxic | 400,000 tested, 3.4% active | AID 1347076; also: % is scaled to controls: 0 for no effect and ±100 for the full control effect; nearly all actives have a fitted effect of over 60% in size
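Following 72 h at 37 degrees C with compound, KB-V1 cell viability was read by CellTiter-Glo luminescence, medium being phenol-red-free DMEM plus 10% FBS; concentration-response parameters came from normalized, curve-fitted qHTS data.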
An asterisk follows results filed as active; i = inactive; ? = inconclusive; / = not tested or not shown. Calls follow the shape of the dose curve; as a rule, active = well fitted curve in the direction sought with a large enough effect; inconclusive = small, poorly fitted or top-dose-only effect, or another doubt; inactive = no such curve, though single readings can be large; an effect the other way counts as inactive or inconclusive. Potency is read from the fitted curve at half-maximal effect.

SMILES | ATXN2 expr inh | ATXN viability | HT1080NT lethal | HT1080 IDH1KD tx | KB-3-1 tox | KB-V1 cytotox
OC(COC(c1ccc(Cl)cc1)c1ccc(Cl)cc1)CN1CCN(c2ccccn2)CC1 (centres undefined) | ? | i | ? | ? | 18µM* | ?
Cc1cc(C(C)(C)C)ccc1OCCCCN1CCCC1 | -14% | i | -10% | -6% | i | i
O=C1NC[C@@H](CCCCN2C[C@H](Cc3ccccc3)N(CCC3CCCCC3)C(=O)C2=O)N(Cc2ccccc2)C1=O | -6% | i | ? | 21µM* | ? | ?
Clc1ccc[n+](CCCCC[n+]2cccc(Cl)c2)c1 | / | / | / | / | i | i
Cc1cc(NCCCN2CCOCC2)n2nc(C)c(-c3ccccc3)c2n1 | 8% | i | -24% | -22% | ? | ?
O=C(CSc1nnc(-c2ccccc2)c(-c2ccccc2)n1)NCc1ccco1 | -22% | i | -30% | ? | ? | 16µM*
CC(=O)COc1ccc2c3c(c(=O)oc2c1)CCCC3 | 38% | i | 16% | 5% | i | 12µM*
COc1c(Cl)cccc1-c1cn2ccccc2n1 | 2% | i | ? | ? | i | 12µM*
Cc1nc([N+](=O)[O-])c(Br)n1CC(=O)c1ccccc1 | -11% | i | ? | ? | i | i
COc1ccc(N2CCN(C(=O)c3cccc(NC(=O)c4nsc5ccccc45)c3)CC2)cc1 | 6% | ? | / | / | i | i
CC(C)N(CC(=O)Nc1ccc(Cl)cc1C(F)(F)F)C(=O)CCl | 19µM* | ? | 6.5µM* | 6.5µM* | i | ?
O=C(Cc1ccccc1)NNC(=O)Nc1cccc(Cl)c1 | 1% | i | -13% | 0% | i | i
COc1ccccc1CCNS(=O)(=O)CCNC(=O)c1ccccc1 | 4% | i | 5% | 4% | i | 16µM*
C/C(=N\NC(=O)c1nnn(-c2nonc2N)c1-c1ccccc1)c1ccccc1O | ? | i | ? | 1.8µM* | ? | i
Cc1ncc2c(c1CNC(=O)c1cncs1)CCN(C(=O)c1ccc(C(F)(F)F)cc1)C2 | / | i | / | / | / | /
C/C(=N\NC(=O)CCc1ccccc1)C1C(=O)c2ccccc2C1=O | ? | ? | ? | ? | ? | 9.2µM*
CN1CCN(c2ccc([N+](=O)[O-])cc2C(=O)c2ccccc2)CC1 | -6% | ? | -3% | -13% | ? | ?
COc1ccc(CCN2CCC(CNC(=O)c3cnn(-c4ccc(C)cc4)c3C3CCN(C(=O)OC(C)(C)C)CC3)CC2)cc1 | / | / | / | / | i | ?
O=C(Nc1nnc(SCc2ccc(F)cc2)s1)C1CC(=O)N(Cc2ccccc2)C1 (centres undefined) | -24% | ? | 4% | 22% | i | 21µM*
Cc1cccc(N2CCN(C(=O)Cn3c(C)c4cnn(-c5ccccc5)c(=O)c4c3C)CC2)c1C | ? | ? | / | / | ? | i
CCCCn1nc(C(=O)NCC(=O)Nc2c(C)cccc2C)c2ccccc2c1=O | -12% | i | -3% | 12% | i | 1.6µM*
OC1(c2cccnc2)CCN(Cc2ccc3c(c2)CN(Cc2ccsc2)CCO3)CC1 | / | i | / | / | / | /
O=C(CN1CCCN(S(=O)(=O)c2ccc(Br)s2)CC1)Nc1ccc(Cl)cc1 | ? | i | ? | 18µM* | ? | i
CCNc1nc(C#N)nc(Nc2ccccc2)n1 | / | / | / | / | ? | i
COc1ccc(/C=C(\C#N)C(=O)Nc2cc(C)c(Cl)cc2OC)cc1O | / | i | 2% | 4% | 21µM* | i
SMILES | ATXN2 expr inh | ATXN viability | HT1080NT lethal | HT1080 IDH1KD tx | KB-3-1 tox | KB-V1 cytotox
CCOc1ccc(NCc2cccn2-c2nnc(N3CCC(C(=O)NCCCN4CC(C)CC(C)C4)CC3)s2)cc1 (centres undefined) | 32µM* | ? | 21µM* | ? | i | i
O=C(NCCc1ccncc1)c1cnn(-c2ncc3c(n2)-c2ccccc2CCC3)c1C1CC1 | / | i | / | / | / | /
CCn1nc(C(=O)Nc2nc(-c3ccccn3)cs2)c2ccccc2c1=O | / | / | 0% | -23% | i | i
COc1ccc(S(=O)(=O)N2CCN(C(=O)c3cccnc3)CC2)cc1OC | -20% | i | -1% | 2% | i | i
COc1ccc(N(CC(=O)NCCSCc2c(F)cccc2Cl)S(C)(=O)=O)cc1OC | -2% | i | 1% | 3% | i | 8.2µM*
O=C(CSc1cccc2cccnc12)OCC(=O)c1ccccc1 | -10% | i | 29µM* | 33µM* | i | i
CCc1nnc(NC(=O)CSc2nc(C)c3c(c2C#N)CCCC3)s1 | -5% | / | ? | ? | ? | ?
CCC1CN(CCNC(=O)c2ccc3c(c2)OCCO3)Cc2cc(OC)ccc2O1 (centres undefined) | / | i | / | / | / | /
CCC(=O)NNc1ncnc2c1cnn2-c1ccc(C)c(Cl)c1 | 28% | i | / | / | i | i
O=C(C1CCCN(S(=O)(=O)c2ccccc2[N+](=O)[O-])C1)N1CCN(c2ccccc2)CC1 (centres undefined) | -9% | ? | 1% | 12% | i | 5.8µM*
COc1ccc(S(=O)(=O)N2CCN(Cc3cccc(Cl)c3)CC2)cc1 | -6% | i | -2% | -1% | i | i
CCNc1nc(NCc2ccccc2)nc(SCC(=O)Nc2ccccc2)n1 | -10% | i | -11% | -20% | ? | 2.3µM*
CCOc1ccc(N=Cc2c(C)[nH]n(-c3nc4ccccc4[nH]3)c2=O)cc1 | -36% | i | 5.2µM* | 3.7µM* | ? | ?
COc1ccc(N2CCN(C(CNC(=O)C(=O)NCC3CCCO3)c3ccco3)CC2)cc1 (centres undefined) | 1% | i | 0% | 0% | i | 4.1µM*
COc1ccc(OC)c(N(CC(=O)N2CCC(C)CC2)S(=O)(=O)c2ccccc2)c1 | -12% | ? | 11% | 11% | i | 7.3µM*
Nc1c(C(=O)NCc2ccco2)c2nc3ccccc3nc2n1CCc1ccccc1F | ? | i | -14% | -15% | ? | ?
COC(=O)c1sc2ccccc2c1-n1cccc1C(=O)C(=O)Nc1ccc(Cl)cc1 | -9% | i | -2% | 0% | ? | 12µM*
COCCNC(=O)CCc1c(C)nc2c(c(C)nn2-c2ccc(C)cc2)c1C | / | i | 3% | -6% | i | i
COc1cc2c(cc1OC)C1Cc3ccc(OC)c(OC)c3CN1CC2 (centres undefined) | 4% | i | -3% | 3% | i | i
CCOC(=O)c1ccc(NC(=O)CCCn2nc(C)c3sc4ccccc4c3c2=O)cc1 | / | / | / | / | i | i
COc1ccc(CC(N)c2csc(NC(=O)c3ccccc3)n2)cc1 (centres undefined) | -24% | ? | -25% | -23% | i | i

Screening data from PubChem.
